Here are results for 18 compounds from ChEMBL document CHEMBL2218924, “A broad activity screen in support of a chemogenomic map for kinase signalling research and drug discovery” (Biochem J, 2013).

In assay [1] the target is Focal adhesion kinase 1 (Homo sapiens) (UniProt Q05397). The note with it: at 10 µM.
For assay [2], the target named is Fibroblast growth factor receptor 1 (Homo sapiens) (UniProt P11362). The note with it: at 1 µM.
Assay [3] has the same target. The note with it: at 10 µM.
In assay [4] the target is Fibroblast growth factor receptor 2 (Homo sapiens) (UniProt P21802). The note with it: at 1 µM.
For assay [5] the target is unchanged. The note with it: at 10 µM.
The target in assay [6] is Fibroblast growth factor receptor 3 (Homo sapiens) (UniProt P22607). The note with it: at 1 µM.
The target is the same in assay [7]. The note with it: at 10 µM.
Assay [8] concerns the target Fibroblast growth factor receptor 4 (Homo sapiens) (UniProt P22455). The note with it: at 1 µM.
The target is the same in assay [9]. The note with it: at 10 µM.
In assay [10] the target is Tyrosine-protein kinase Fer (Homo sapiens) (UniProt P16591). The note with it: at 1 µM.
Assay [11] has the same target. The note with it: at 10 µM.
Assay [12] addresses Tyrosine-protein kinase Fes/Fps (Homo sapiens) (UniProt P07332). The note with it: at 1 µM.
The target is the same in assay [13]. The note with it: at 10 µM.
In assay [14] the target is Tyrosine-protein kinase Fgr (Homo sapiens) (UniProt P09769). The note with it: at 1 µM.
Assay [15] has the same target. The note with it: at 10 µM.
Assay [16] addresses Vascular endothelial growth factor receptor 1 (Homo sapiens) (UniProt P17948). The note with it: at 1 µM.
Assay [17] has the same target. The note with it: at 10 µM.
Assay [18] has as its target Receptor-type tyrosine-protein kinase FLT3 (Homo sapiens) (UniProt P36888). The note with it: at 1 µM.
For assay [19] the target is unchanged. The note with it: at 10 µM.
The target in assay [20] is Vascular endothelial growth factor receptor 3 (Homo sapiens) (UniProt P35916). The note with it: at 1 µM.

Broadly, the residual activity is the signal under treatment as a percentage of the control signal.

Fibroblast growth factor receptor 3 (Homo sapiens), sequence (P22607 23-806 limits assumed): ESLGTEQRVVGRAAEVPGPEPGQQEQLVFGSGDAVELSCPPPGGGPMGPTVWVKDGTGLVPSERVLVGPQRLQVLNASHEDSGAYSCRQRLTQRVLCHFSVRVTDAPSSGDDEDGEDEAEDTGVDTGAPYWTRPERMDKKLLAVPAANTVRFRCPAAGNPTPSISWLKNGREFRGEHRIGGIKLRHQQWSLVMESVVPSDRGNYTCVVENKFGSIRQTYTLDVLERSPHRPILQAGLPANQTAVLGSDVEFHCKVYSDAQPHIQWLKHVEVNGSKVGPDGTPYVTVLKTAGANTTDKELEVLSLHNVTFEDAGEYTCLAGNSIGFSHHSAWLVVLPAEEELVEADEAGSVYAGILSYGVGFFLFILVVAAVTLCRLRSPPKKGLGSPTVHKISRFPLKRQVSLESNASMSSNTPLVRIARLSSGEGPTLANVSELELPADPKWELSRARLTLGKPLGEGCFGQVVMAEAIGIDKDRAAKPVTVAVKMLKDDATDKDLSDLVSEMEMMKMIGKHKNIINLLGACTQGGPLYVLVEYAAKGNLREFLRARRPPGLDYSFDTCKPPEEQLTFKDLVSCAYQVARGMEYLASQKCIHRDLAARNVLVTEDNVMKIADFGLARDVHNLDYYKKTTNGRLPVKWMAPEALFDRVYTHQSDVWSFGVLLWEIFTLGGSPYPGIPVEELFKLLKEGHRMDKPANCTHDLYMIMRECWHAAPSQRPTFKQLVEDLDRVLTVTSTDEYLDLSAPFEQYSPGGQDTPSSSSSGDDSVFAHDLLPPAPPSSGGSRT
Focal adhesion kinase 1 (Homo sapiens), sequence (Q05397 2-1052 limits assumed): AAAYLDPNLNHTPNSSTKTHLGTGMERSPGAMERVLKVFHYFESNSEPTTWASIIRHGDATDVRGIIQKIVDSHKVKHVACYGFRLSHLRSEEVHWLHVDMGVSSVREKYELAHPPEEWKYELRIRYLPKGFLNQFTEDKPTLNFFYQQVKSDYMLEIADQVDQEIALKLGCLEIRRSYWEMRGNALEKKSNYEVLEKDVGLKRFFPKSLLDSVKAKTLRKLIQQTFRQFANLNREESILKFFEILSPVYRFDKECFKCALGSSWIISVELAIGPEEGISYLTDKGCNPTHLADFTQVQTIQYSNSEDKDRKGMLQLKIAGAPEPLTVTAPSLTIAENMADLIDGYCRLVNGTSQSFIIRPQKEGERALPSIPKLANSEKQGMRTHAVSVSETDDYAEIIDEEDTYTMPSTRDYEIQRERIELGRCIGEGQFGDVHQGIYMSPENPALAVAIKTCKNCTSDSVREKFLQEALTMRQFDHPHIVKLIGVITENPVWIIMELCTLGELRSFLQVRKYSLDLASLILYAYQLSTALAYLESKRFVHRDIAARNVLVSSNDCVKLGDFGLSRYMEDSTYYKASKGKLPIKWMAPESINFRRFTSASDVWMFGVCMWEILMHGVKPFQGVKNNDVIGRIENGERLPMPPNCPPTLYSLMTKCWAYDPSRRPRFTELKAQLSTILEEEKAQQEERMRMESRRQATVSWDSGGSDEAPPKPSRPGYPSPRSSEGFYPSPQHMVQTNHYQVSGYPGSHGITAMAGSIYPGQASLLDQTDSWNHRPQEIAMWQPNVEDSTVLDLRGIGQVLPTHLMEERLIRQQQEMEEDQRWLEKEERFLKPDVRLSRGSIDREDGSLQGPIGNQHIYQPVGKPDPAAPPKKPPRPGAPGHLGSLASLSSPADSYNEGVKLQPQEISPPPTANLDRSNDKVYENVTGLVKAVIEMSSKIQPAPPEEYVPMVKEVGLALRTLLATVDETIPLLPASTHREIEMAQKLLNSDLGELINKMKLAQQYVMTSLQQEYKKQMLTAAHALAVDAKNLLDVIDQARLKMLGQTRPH
Fibroblast growth factor receptor 1 (Homo sapiens), sequence (P11362 22-822 limits assumed): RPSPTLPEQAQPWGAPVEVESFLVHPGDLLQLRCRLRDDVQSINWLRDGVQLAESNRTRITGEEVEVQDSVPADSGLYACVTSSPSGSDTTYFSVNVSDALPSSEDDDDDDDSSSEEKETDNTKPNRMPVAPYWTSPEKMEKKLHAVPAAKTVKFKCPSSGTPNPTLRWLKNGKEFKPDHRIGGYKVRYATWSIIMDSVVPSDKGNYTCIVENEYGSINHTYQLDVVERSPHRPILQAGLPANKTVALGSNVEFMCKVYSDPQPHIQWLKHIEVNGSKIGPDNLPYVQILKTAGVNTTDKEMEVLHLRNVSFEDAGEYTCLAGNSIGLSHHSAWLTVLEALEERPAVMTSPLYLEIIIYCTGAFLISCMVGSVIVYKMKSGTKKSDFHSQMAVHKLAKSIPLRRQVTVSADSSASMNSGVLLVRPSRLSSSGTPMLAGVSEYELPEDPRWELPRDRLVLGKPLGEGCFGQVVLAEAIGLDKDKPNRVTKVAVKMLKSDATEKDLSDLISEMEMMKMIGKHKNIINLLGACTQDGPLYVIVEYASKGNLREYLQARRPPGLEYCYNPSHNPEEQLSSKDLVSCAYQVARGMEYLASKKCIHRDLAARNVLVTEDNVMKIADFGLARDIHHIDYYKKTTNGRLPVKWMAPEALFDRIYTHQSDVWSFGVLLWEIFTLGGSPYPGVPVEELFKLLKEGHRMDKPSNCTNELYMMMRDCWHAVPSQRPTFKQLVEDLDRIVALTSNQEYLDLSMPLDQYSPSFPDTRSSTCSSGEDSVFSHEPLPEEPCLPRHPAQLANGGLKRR
Vascular endothelial growth factor receptor 3 (Homo sapiens), sequence (P35916 whole entry): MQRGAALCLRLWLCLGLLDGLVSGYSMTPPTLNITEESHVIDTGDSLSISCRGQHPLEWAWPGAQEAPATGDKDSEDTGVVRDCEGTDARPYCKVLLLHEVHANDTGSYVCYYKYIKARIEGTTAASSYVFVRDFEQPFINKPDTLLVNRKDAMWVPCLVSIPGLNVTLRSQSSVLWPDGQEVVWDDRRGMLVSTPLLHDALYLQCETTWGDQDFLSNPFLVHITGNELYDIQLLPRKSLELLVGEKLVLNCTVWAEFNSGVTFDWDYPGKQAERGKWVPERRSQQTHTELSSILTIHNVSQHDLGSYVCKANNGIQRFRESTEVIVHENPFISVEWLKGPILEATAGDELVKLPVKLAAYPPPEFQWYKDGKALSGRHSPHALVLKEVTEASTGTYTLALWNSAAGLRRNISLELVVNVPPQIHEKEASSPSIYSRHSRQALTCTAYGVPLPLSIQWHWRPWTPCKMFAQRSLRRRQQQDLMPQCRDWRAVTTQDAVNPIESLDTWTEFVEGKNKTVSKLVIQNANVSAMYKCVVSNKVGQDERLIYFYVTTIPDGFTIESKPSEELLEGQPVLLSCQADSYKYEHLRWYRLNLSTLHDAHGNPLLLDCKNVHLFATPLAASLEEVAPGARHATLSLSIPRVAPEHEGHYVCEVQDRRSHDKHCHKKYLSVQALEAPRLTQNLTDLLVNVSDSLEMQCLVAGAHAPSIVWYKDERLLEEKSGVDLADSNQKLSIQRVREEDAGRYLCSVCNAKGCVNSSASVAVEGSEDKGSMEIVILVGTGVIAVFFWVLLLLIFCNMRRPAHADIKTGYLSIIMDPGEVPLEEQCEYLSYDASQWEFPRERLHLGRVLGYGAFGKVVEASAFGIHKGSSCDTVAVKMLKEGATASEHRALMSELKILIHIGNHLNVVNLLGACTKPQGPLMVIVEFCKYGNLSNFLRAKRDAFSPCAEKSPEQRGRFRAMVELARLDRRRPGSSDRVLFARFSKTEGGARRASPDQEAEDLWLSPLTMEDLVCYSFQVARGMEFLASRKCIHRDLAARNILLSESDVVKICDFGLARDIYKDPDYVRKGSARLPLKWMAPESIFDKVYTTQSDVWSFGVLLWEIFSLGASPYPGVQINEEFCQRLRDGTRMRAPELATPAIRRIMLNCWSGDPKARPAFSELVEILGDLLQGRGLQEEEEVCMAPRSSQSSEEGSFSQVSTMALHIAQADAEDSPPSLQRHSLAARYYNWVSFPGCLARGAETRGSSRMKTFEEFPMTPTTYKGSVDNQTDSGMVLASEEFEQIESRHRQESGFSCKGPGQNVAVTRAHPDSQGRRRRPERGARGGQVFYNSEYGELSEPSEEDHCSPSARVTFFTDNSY
Tyrosine-protein kinase Fer (Homo sapiens), sequence (P16591 whole entry, looked up): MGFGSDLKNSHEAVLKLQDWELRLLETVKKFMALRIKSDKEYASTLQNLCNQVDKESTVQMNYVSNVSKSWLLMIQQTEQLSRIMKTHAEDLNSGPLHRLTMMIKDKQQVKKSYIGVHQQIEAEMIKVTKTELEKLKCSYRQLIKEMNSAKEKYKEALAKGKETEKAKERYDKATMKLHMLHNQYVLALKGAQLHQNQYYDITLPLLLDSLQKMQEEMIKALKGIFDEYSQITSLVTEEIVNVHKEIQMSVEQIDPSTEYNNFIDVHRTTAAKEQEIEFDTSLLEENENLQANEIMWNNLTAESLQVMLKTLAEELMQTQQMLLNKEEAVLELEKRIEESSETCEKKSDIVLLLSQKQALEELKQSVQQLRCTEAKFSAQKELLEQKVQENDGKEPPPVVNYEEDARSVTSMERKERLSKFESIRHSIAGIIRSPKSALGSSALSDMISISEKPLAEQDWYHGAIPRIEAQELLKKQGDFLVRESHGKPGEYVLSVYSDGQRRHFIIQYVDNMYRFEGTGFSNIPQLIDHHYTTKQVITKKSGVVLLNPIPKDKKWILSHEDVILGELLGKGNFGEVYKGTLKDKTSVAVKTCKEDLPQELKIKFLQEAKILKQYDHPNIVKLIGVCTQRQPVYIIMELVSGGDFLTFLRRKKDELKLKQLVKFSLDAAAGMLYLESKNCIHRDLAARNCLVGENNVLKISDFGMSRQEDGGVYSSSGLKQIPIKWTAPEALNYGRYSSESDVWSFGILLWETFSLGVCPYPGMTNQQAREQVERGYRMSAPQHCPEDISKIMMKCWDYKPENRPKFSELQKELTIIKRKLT

For the compound `COc1cc2ncnc(Nc3ccc(OCc4ccccc4)cc3)c2cc1OC`, the residual activity in assay [1] is 81%; in assay [2] it was 88%; in assay [3], 69%; in [4], 100%; in [5], 109%; in assay [6], 97%. Further, the residual activity in assay [7] is 100%; in assay [8], 122%; in [9], 99%; in [10] it was 111%; in assay [11] it was 98%; in [12], 131%. The residual activity was 97% in [13]; 67% in assay [14]; 42% in assay [15]; 57% in assay [16]; 27% in [17]; 40% in assay [18]. In addition, the residual activity in [19] was determined as 24%; in assay [20], 6%.

For `CN[C@@H]1C[C@H]2O[C@@](C)([C@@H]1OC)n1c3ccccc3c3c4c(c5c6ccccc6n2c5c31)C(=O)NC4`, the residual activity in [16] was 0%; in assay [17], -1%; in assay [18], -1%; in [19], -1%.

With `O=C1NC(=O)c2c1c1c3ccccc3n3c1c1c2c2ccccc2n1C1CCC3O1`, the residual activity in [2] was determined as 72%; in assay [3] it was 41%; in [4], 83%; in [5], 78%; in assay [6], 82%; in [7] it was 92%. The residual activity in assay [10] came out at 33%; in assay [11] it was 20%; in assay [12] it was 90%; in [13] it was 99%; in assay [16] it was 7%; in [17], 4%. The results for the residual activity in [18], in assay [19] and in assay [20] were 24%, 3% and 0%, respectively.

On to `N/C(=N\[N+](=O)[O-])N/N=C\c1ccc(-c2cccc([N+](=O)[O-])c2)o1`, for which the residual activity in assay [5] worked out at 92%; in [6], 95%; in assay [7], 92%; in assay [16] it was 86%; in [17], 72%; in assay [18], 73%. Besides, the results for the residual activity in [19] and in assay [20] were 48% and 58%, respectively.

As to `CC(C)[C@H](CO)Nc1nc(Nc2cccc(Cl)c2)c2ncn(C(C)C)c2n1`, the residual activity in [1] worked out at 13%; in [2] it was 98%; in assay [3], 15%; in assay [7], 56%; in assay [8], 118%; in assay [10], 90%. Moreover, the residual activity was found to be 26% in assay [11]; 79% in assay [12]; 19% in assay [13]; 23% in [14]; 0% in [15]; 88% in assay [16]. Also, the residual activity in assay [17] amounted to 43%; in assay [18], 17%; in assay [19] it was 2%; in assay [20] it was 42%.

Take `CC(C)(C)c1cc(C=C(C#N)C#N)cc(Br)c1O`: the residual activity in assay [1] stood at 104%; in assay [2] it was 108%; in assay [4] it was 99%; in [5], 105%; in [6], 126%; in [7], 99%. Also, the residual activity in assay [8] was found to be 118%; in assay [9], 102%; in [10] it was 120%; in assay [11] it was 107%; in assay [12], 125%; in assay [13], 98%. The residual activity in assay [14] came to 113%; in assay [15], 96%; in assay [16], 102%; in [17] it was 82%; in assay [20], 96%.

Turning to `COc1ccc2c(c1)/C(=C/c1cnc[nH]1)C(=O)N2`, the residual activity came out at 25% in assay [1]; 65% in assay [2]; 3% in [3]; 53% in [4]; 12% in [5]; 61% in assay [6]. Moreover, the residual activity in assay [7] worked out at 14%; in assay [14] it was 69%; in assay [15] it was 16%; in [18] it was 10%; in [19], 0%.

Regarding `O=[N+]([O-])/C=C/c1ccc2c(c1)OCO2`, the residual activity in [1] amounted to 72%; in assay [2] it was 115%; in assay [3], 94%; in [4], 108%; in [5] it was 97%; in [6] it was 104%. Also, the residual activity in [7] stood at 107%; in assay [8], 135%; in assay [9], 104%; in assay [10] it was 114%; in [11], 98%; in assay [12], 113%. For the same compound, the residual activity in [13] is 77%; in assay [14] it was 90%; in assay [15], 92%; in assay [16], 97%; in assay [17], 91%; in [18], 95%. Besides, the residual activity in [19] came to 69%; in assay [20] it was 88%.

Regarding `COc1cc(OC)c(/C=C2\C(=O)Nc3ccccc32)c(OC)c1`, the residual activity was found to be 81% in [1]; 107% in assay [2]; 88% in [3]; 102% in assay [4]; 90% in assay [5]; 97% in assay [10]. For the same compound, the residual activity in assay [11] turned out to be 94%; in [12] it was 102%; in [13] it was 92%; in [14], 86%; in [15] it was 76%; in assay [16] it was 92%. For the same compound, the residual activity is 94% in assay [17], 83% in [18], 72% in assay [19] and 76% in assay [20].

For the compound `CCn1cnc2c(Nc3cccc(Cl)c3)nc(N[C@@H]3CCCC[C@@H]3N)nc21`, the residual activity came to 12% in assay [1]; 76% in assay [2]; 11% in [3]; 34% in assay [5]; 113% in [6]; 53% in assay [7]. For the same compound, the residual activity in assay [8] was determined as 118%; in assay [9], 79%; in assay [10], 85%; in assay [11] it was 39%; in assay [12] it was 55%; in [13], 9%. For the same compound, the residual activity in assay [14] was 18%; in assay [15] it was 3%; in [16], 63%; in assay [17], 15%; in assay [18] it was 18%; in assay [19], 1%. The residual activity in assay [20] worked out at 50%.

Take `O=C1c2ccccc2-c2nc3nnnn3nc21`: the residual activity was 113% in [2]; 81% in [3]; 118% in [4]; 135% in [5]; 125% in assay [6]; 132% in [7]. The residual activity in assay [8] is 118%; in assay [9], 106%; in assay [10], 112%; in [11], 103%; in assay [14] it was 104%; in assay [15] it was 78%. The residual activity came out at 103% in [18] and 78% in assay [19].

Take `C[S+]([O-])c1ccc(-c2nc(-c3ccc(F)cc3)c(-c3ccncc3)[nH]2)cc1` (stereo not drawn): the residual activity was determined as 115% in [1]; 142% in assay [2]; 90% in [3]; 99% in assay [4]; 81% in assay [5]; 115% in [6]. Moreover, the residual activity in assay [7] was 99%; in [8], 110%; in assay [9] it was 97%; in assay [10], 107%; in assay [11] it was 109%; in [12], 112%. Also, the residual activity was 105% in assay [13]; 87% in assay [14]; 51% in assay [15]; 101% in [16]; 39% in assay [17]; 82% in [19]. For the same compound, the residual activity in [20] was found to be 93%.

As for `c1cc(-c2cnn3cc(-c4ccc(OCCN5CCCCC5)cc4)cnc23)ccn1`, the residual activity was found to be 47% in assay [2]; 5% in assay [3]; 72% in [9]; 87% in assay [12]; 31% in [13]; 28% in assay [14]. For the same compound, the residual activity was 2% in assay [15]; 0% in assay [16]; 0% in assay [17]; 0% in assay [18]; -1% in [19]; 1% in assay [20].

As to `COc1ccc2c(c[n+](C)c3c4cc5c(cc4ccc23)OCO5)c1OC`, the residual activity in assay [1] was 93%; in assay [2], 85%; in assay [3], 44%; in [7], 57%; in [9] it was 100%; in assay [11], 80%. Besides, the residual activity stood at 121% in assay [12]; 76% in [13]; 77% in assay [15]; 96% in [16]; 47% in [17]; 92% in assay [18]. Also, the residual activity was determined as 75% in assay [19] and 85% in [20].

Consider `O=c1[nH]c2ccccc2n1C1CCN(Cc2ccc(-c3nc4cc5[nH]cnc5cc4nc3-c3ccccc3)cc2)CC1`, for which the residual activity stood at 87% in assay [1]; 112% in [2]; 38% in assay [3]; 111% in [4]; 78% in assay [5]; 115% in [6]. The residual activity in [7] came out at 99%; in [8], 111%; in [9], 88%; in [10], 112%; in [11], 99%; in [12], 120%. Besides, the residual activity in assay [13] is 97%; in assay [14], 107%; in assay [15], 83%; in [16], 103%; in assay [17], 86%; in [18], 95%. Besides, the residual activity in assay [19] was determined as 38%; in [20], 100%.

For the compound `O=C1Nc2ccc3ncsc3c2/C1=C/c1c[nH]cn1`, the residual activity came to 13% in assay [1]; 9% in assay [2]; 1% in [3]; 18% in assay [4]; 3% in assay [5]; 19% in assay [6]. Moreover, the residual activity is 9% in assay [7]; 112% in assay [8]; 84% in [9]; 40% in assay [11]; 62% in assay [12]; 15% in assay [13]. Also, the residual activity was 47% in assay [14]; 15% in [15]; 1% in assay [16]; 0% in assay [17]; 1% in assay [18]; 0% in [19]. In [20], the residual activity is 0%.

As for `COC(=O)[C@@]1(O)C[C@H]2O[C@]1(C)n1c3ccccc3c3c4c(c5c6ccccc6n2c5c31)C(=O)NC4`, the residual activity in assay [1] stood at 5%; in assay [2], 10%; in [3] it was 11%; in assay [4], 20%; in [5], 2%; in assay [6] it was 17%. The residual activity worked out at 2% in assay [7]; 88% in [8]; 36% in [9]; 2% in [10]; 0% in assay [11]; 7% in assay [12]. The residual activity was 1% in assay [13]; 3% in assay [14]; -1% in assay [15]; 0% in [16]; 0% in [17]; 0% in [18]. The residual activity in [19] came out at 1%; in [20] it was 0%.

With `CCc1nc(-c2ccc(OC)cc2)[nH]c1-c1ccncc1`, the residual activity in assay [1] worked out at 81%; in assay [2] it was 104%; in [3], 80%; in assay [4] it was 121%; in assay [7], 124%; in [8] it was 102%. Moreover, the residual activity in assay [9] was found to be 109%; in assay [10] it was 104%; in [11], 101%; in [12], 109%; in assay [13] it was 105%; in [14], 111%. Moreover, the residual activity in assay [15] amounted to 102%; in [20] it was 100%.
